Reference: PubChem BioAssay
Activity calls are given as the source filed them. Unless noted, no rule for the calls is given here.

Tests used:
[1] = anti-His antibody binders, primary screen, artefact control for SMM control protein annotation, biochemical, small-molecule microarray, 635 nm fluorescence (AID 1128); conditions: anti-His Alexa647 antibody binding, higher = more signal;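 also: score merges feature fluorescence with signal-to-noise for each printed compound spot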
[2] = test system: Human papillomavirus type 1a E7 protein (residues 1-88); test: HPV1a E7 small-molecule binders, primary screen, biochemical, small-molecule microarray, residues 1-88, 635 nm (AID 1129); conditions: small-molecule microarray binding, fluorescence 635 nm; higher = more signal
[3] = target: Focal adhesion kinase 1 (Homo sapiens) (UniProt Q05397); test: small-molecule microarray binders of FAK, primary screen, biochemical, 635/667 nm fluorescence, BSA, DTT (AID 1130); conditions: PTK2 binding, 635 nm fluorescence, higher = more signal;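 also: composite of spot emission at 667 nm and signal to noise over triplicate slides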
Focal adhesion kinase 1 (Homo sapiens), sequence (Q05397 whole entry, looked up): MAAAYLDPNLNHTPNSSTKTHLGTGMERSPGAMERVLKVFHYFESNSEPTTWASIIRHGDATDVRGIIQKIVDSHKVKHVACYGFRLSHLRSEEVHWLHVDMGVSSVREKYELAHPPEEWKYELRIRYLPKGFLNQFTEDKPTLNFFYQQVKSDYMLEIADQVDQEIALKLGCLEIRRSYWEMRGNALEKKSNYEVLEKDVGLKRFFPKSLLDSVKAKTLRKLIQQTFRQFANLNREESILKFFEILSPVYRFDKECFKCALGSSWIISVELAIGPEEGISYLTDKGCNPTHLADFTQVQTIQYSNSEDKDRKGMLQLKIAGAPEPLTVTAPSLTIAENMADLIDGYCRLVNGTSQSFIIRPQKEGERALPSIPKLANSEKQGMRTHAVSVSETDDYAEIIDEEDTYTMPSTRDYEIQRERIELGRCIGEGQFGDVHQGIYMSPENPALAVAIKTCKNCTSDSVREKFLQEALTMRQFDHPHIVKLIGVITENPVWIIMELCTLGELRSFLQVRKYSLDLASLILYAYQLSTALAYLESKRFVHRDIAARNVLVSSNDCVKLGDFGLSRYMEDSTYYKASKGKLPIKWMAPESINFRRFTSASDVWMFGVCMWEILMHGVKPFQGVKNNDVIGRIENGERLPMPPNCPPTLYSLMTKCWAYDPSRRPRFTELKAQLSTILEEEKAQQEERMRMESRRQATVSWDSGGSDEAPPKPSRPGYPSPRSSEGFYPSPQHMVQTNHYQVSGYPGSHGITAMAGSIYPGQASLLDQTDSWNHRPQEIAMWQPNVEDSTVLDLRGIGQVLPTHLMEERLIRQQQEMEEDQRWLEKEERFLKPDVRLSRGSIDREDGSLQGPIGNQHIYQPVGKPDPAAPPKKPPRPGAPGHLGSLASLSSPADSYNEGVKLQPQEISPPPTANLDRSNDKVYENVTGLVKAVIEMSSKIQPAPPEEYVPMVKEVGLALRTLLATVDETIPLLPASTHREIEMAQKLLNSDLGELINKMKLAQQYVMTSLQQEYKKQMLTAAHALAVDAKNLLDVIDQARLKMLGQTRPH

[4] = test system: Fibrinogen (Alexa647-labelled); test: fibrinogen binders on compound microarrays, profiling panel, artefact control for SMM control-protein annotation, biochemical, small-molecule microarray, 635/667 nm fluorescence (AID 1131); conditions: fibrinogen-A647 binding fluorescence, higher = more signal;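 also: z-score merges 667 nm fluorescence with per-spot signal-to-noise over triplicate slides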
[5] = target: Follistatin (Homo sapiens) (UniProt P19883); test: follistatin binders on small-molecule microarrays, primary screen, biochemical, small-molecule microarray, 635/667 nm fluorescence (AID 1132); conditions: FST binding, 635 nm fluorescence, higher = more signal
Follistatin (Homo sapiens), sequence (P19883 whole entry, looked up): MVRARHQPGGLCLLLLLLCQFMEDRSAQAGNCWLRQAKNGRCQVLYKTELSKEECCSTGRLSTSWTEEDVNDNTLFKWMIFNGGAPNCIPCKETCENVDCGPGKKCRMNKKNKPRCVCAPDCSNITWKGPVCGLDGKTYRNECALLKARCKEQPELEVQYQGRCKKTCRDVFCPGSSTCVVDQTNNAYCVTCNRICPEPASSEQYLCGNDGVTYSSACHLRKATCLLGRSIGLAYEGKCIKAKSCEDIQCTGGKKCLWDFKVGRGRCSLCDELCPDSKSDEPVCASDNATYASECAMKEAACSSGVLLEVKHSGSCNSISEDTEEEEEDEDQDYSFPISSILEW

[6] = target: Fibroblast growth factor 2 (Homo sapiens) (UniProt P09038); test: FGF2 binders on small-molecule microarrays, primary screen, biochemical, small-molecule microarray, 635/667 nm fluorescence (AID 1133); conditions: small-molecule microarray binding, FGF2, fluorescence 635/667; higher = more signal
Fibroblast growth factor 2 (Homo sapiens), sequence (P09038 whole entry, looked up): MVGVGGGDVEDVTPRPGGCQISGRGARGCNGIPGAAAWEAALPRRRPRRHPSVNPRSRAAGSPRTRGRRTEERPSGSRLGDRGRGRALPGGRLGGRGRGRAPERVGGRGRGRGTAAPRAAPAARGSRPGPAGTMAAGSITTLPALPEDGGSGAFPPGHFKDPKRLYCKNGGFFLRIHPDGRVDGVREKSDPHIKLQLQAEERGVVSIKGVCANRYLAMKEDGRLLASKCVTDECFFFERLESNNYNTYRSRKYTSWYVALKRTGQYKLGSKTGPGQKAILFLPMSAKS

[7] = mitochondrial membrane potential change in A549 cells, profiling panel, cell-based, JC-1 fluorescence, basal, 24 h, 100 nL (AID 1138); conditions: higher = more signal;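 also: A549 lung adenocarcinoma cells under basal conditions with no added stimulus; test concentration not given here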
Lefty1 = Lefty1 binders on small-molecule microarrays, primary screen, biochemical, small-molecule microarray, 635/667 nm fluorescence (AID 1139); conditions: small-molecule microarray binding, fluorescence 635/667; higher = more signal
[8] = test system: wheat germ agglutinin (Triticum aestivum), Alexa647-labelled; test: wheat germ agglutinin binders on compound microarrays, profiling panel, artefact control for SMM control-protein annotation, biochemical, small-molecule microarray, 635/667 nm fluorescence (AID 1140); conditions: WGA-A647 binding, 635 nm fluorescence, higher = more signal;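 also: score merges 667 nm feature emission with signal to noise over triplicate slides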
[9] = target: Luciferin 4-monooxygenase (Photinus pyralis) (UniProt P08659); test: firefly luciferase enzyme inhibitors, primary screen, biochemical, luminescence, purified enzyme, 2006 set (AID 1141); conditions: SteadyGlo luminescence, 30 min, higher = more signal, called active from +8 up or from −8 down;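 also: cell-free assay with purified firefly luciferase at 100 ng per well in PBS; test concentration not given here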
Luciferin 4-monooxygenase (Photinus pyralis), sequence (P08659 whole entry, looked up): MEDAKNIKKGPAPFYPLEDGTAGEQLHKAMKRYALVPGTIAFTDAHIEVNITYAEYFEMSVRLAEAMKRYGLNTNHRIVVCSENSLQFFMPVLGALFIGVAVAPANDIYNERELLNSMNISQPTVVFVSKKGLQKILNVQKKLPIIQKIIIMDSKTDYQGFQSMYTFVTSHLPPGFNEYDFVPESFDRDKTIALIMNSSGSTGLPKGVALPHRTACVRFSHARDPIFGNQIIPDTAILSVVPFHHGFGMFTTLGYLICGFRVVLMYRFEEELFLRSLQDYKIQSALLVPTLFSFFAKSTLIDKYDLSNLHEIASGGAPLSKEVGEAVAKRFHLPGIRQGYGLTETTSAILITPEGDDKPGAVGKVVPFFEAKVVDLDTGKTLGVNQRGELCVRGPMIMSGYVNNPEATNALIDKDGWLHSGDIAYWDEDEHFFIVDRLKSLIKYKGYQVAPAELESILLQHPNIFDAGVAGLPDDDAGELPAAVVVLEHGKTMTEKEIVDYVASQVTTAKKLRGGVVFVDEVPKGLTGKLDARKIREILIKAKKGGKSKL

[10] = test system: Wnt5a (protein binding on small-molecule microarray); test: Wnt5a binders on small-molecule microarray, primary screen, biophysical, 635/667 nm fluorescence (AID 1142); conditions: 635 nm fluorescence, higher = more signal;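 also: fluorescence read at 667 nm with signal to noise per printed feature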
[11] = cell viability in Huh7 cells, primary screen, cytotoxicity control for HCV replication inhibitor project, CellTiter-Glo luminescence, basal, 48 h (AID 1143); conditions: Huh7 HCV replicon, higher = more signal, called active from +8 up or from −8 down;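 also: Huh7 hepatoma cells carrying a hepatitis C replication reporter with no stimulus; test concentration not given here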
[12] = P. aeruginosa biofilm formation inhibitors, primary screen, PAO1 strain, BacTiter-Glo luminescence, LB-PBS (AID 1144); conditions: 12 h, higher = more signal
[13] = CREB reporter modulators without forskolin, primary screen, cell-based, PC12, CRE-LacZ reporter, unstimulated (AID 1145); conditions: no forskolin, luminescence, 4.5 h, higher = more signal, called active from +8 up or from −8 down
[14] = CREB reporter modulators under forskolin, primary screen, cell-based, PC12, CRE-LacZ reporter, forskolin-stimulated (AID 1146); conditions: luminescence, 4.5 h, higher = more signal, called active from +8 up or from −8 down;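 also: PC12 cells with 6xCRE LacZ reporter stimulated by forskolin 10 µM; beta-galactosidase reporter signal reflecting CREB driven transcription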
[15] = target: Streptavidin (Streptomyces avidinii) (UniProt P22629); test: streptavidin binders on small-molecule microarray, primary screen, artefact control for SMM compound annotation, biophysical, 635/667 nm fluorescence (AID 1147); conditions: streptavidin binding, higher = more signal;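 also: signal reflects streptavidin binding to arrayed compounds as a control protein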
Streptavidin (Streptomyces avidinii), sequence (P22629 whole entry, looked up): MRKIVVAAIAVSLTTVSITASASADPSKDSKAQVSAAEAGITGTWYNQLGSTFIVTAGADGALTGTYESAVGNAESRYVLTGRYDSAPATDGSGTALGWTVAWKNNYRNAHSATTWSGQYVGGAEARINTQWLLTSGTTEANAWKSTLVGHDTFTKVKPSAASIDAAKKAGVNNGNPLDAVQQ

[16] = small-molecule binders of probe aInhba, primary screen, biochemical, small-molecule microarray, 635/667 nm fluorescence (AID 1148); conditions: higher = more signal;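 also: score merges 667nm spot fluorescence with signal-to-noise for antibody binding to printed compounds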
Torsin-1A (Homo sapiens) [17] = target: Torsin-1A (Homo sapiens) (UniProt O14656); test: torsin A binders from cell lysate, primary screen, small-molecule microarray, wild-type, 635/667 nm (AID 1149); conditions: COS7 hTOR1A-WT lysate, 635 nm fluorescence, higher = more signal
Torsin-1A (Homo sapiens), sequence (O14656 whole entry, looked up): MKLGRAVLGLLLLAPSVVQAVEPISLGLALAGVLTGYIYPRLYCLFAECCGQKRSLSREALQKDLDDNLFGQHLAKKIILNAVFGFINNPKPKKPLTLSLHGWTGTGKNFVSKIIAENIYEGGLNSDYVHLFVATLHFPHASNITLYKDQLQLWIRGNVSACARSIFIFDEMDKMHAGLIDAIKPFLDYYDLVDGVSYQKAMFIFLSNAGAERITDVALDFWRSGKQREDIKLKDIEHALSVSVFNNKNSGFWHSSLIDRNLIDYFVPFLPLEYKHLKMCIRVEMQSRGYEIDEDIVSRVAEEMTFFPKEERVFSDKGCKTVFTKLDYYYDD

Torsin-1A (Homo sapiens) [18] = target: Torsin-1A (Homo sapiens) (UniProt O14656); test: small-molecule binders of mutant TOR1A in lysate, primary screen, cell lysate, small-molecule microarray, COS7 lysate, 635/667 nm fluorescence (AID 1150); conditions: COS7 hTOR1A mutant lysate, 635 nm fluorescence, higher = more signal;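 also: score pools 667 nm emission and signal to noise measuring lysate protein binding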
[19] = test system: Sonic hedgehog protein (Shh); test: small-molecule binders of Shh protein, primary screen, biochemical, small-molecule microarray, 635/667 nm fluorescence (AID 1151); conditions: small-molecule microarray binding, 635 nm fluorescence; higher = more signal;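 also: Shh protein binding to compounds spotted on small-molecule microarray slides; score combines spot fluorescence intensity with signal-to-noise across triplicate slides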

| SMILES | composite z-score [1] | composite z-score [2] | composite z-score [3] | composite z-score [4] | composite z-score [5] | composite z-score [6] | z-score [7] | composite z-score (Lefty1) | composite z-score [8] | z-score [9] | composite z-score [10] | z-score [11] | z-score [12] | z-score [13] | z-score [14] | composite z-score [15] | composite z-score [16] | composite z-score (Torsin-1A (Homo sapiens) [17]) | composite z-score (Torsin-1A (Homo sapiens) [18]) | composite z-score [19] |
| --- | --- | --- | --- | --- | --- | --- | --- | --- | --- | --- | --- | --- | --- | --- | --- | --- | --- | --- | --- | --- |
| CC1CC/C=C\[C@H]2OC34C=CCN(CCN5CCOCC5)C(=O)[C@H]3N(CCO)C(=O)[C@@H]4C2C(=O)O1 (stereo not given in full) | 2.67 | -0.959 | -0.583 | 0.187 | -0.361 | -0.0989 | -0.213 | -0.887 | -0.176 | 0.749 (inactive) | -0.249 | -0.894 (inactive) | 0.463 (inactive) | -0.216 (inactive) | -0.626 (inactive) | -0.638 | -0.178 | 0.161 | 0.213 | -0.636 |
| COc1ccc(C(O)C2C=CC3C(=O)N(c4ccccc4)C(=O)C3N2Nc2ccc(C#N)cc2)c2ccccc12 (stereo not given) | 1.67 | 1.25 | 0.0632 | 0.979 | 0.944 | -0.012 | -0.616 | 0.392 | 1.04 | -0.786 (inactive) | 0.0756 | -0.127 (inactive) | -0.856 (inactive) | -0.143 (inactive) | 0.976 (inactive) | 2.49 | 0.442 | 0.109 | 0.917 | -0.149 |
| COc1ccccc1CN1C(=O)c2ccccc2[C@](Cc2ccccc2I)(C(=O)NC(C)C)[C@@H]1c1ccc(CO)cc1 | 1.94 | 1.24 | 0.629 | 0.983 | 1.14 | 0.506 | 1.86 | 0.773 | 1.16 | 1.35 (inactive) | 0.449 | -3.63 (inactive) | 0.0633 (inactive) | -0.0243 (inactive) | 1.08 (inactive) | 1.13 | 0.0422 | 0.667 | 1.08 | 1.78 |
| CC(C)C[C@@H]1NC(=O)[C@H]2C[C@@H](C(=O)NCCCCCC[N+](C)(C)C)[C@@H](c3cccc(OCCO)c3)N2C1=O | 2.76 | 0.381 | 0.125 | -1.08 | 1.43 | 1.01 | -0.525 | 0.691 | 0.432 | 0.579 (inactive) | -0.0449 | -0.192 (inactive) | -0.616 (inactive) | -0.256 (inactive) | -0.139 (inactive) | -0.368 | 0.0855 | 0.126 | 0.62 | 1.75 |
| CC(=O)N1Cc2ccccc2C[C@]2(N=C(c3ccc(OCCCO)cc3)O[C@@H]2c2ccccc2)C1=O | 2.62 | 1.2 | 0.552 | 0.654 | 0.743 | 1.2 | 0.638 | 0.036 | 0.956 | -2 (inactive) | 0.865 | -3.38 (inactive) | -0.497 (inactive) | 1.13 (inactive) | 2.08 (inactive) | 0.253 | 0.12 | 0.611 | 0.297 | 1.18 |
| CN1C(=O)C2C=CC(C(O)Cc3ccccc3)N(N(c3ccccc3)c3ccccc3)C2C1=O (stereo not given) | 0.548 | 1.17 | 0.293 | 0.331 | 0.307 | -0.622 | 0.54 | -0.0212 | 0.201 | -0.397 (inactive) | 0.0159 | 0.443 (inactive) | -0.597 (inactive) | 0.264 (inactive) | 0.6 (inactive) | 2.18 | 0.191 | 0.0867 | 0.25 | -0.572 |
| CN(C)C(=O)[C@@]1(Cc2ccccc2N=[N+]=[N-])COC(c2ccc(OCCCO)cc2)=N1 | 0.869 | 1.22 | 0.947 | 1 | 1.32 | 1.76 | 1.76 | -0.349 | 0.51 | -3.71 (inactive) | 0.932 | -2.68 (inactive) | 0.618 (inactive) | 0.942 (inactive) | 0.646 (inactive) | 0.726 | -0.0171 | 0.425 | 0.837 | -0.215 |
| O=c1cccc(-c2ccc(C(F)(F)F)cc2)o1 | 0.728 | -0.955 | -0.136 | -1.1 | -0.398 | -0.41 | 0.77 | -1.03 | -0.399 | 0.854 (inactive) | -0.281 | 0.421 (inactive) | 0.634 (inactive) | -0.275 (inactive) | -0.145 (inactive) | -0.43 | -0.0963 | -0.848 | -0.476 | -0.559 |
| O=C1O[C@@H](c2ccccc2)[C@@H](c2ccccc2)N2[C@@H](c3ccccc3OCCO)[C@]3(C(=O)Nc4ccc(C#CC5=CCCCC5)cc43)[C@@H](C(=O)NC[C@H](O)c3ccccc3)[C@H]12 | 1.08 | 1.13 | 0.0363 | 0.883 | 0.961 | 1.51 | -1.69 | 1.02 | -0.186 | -1.32 (inactive) | 0.361 | -6.39 (inactive) | -0.534 (inactive) | -1.56 (inactive) | -1.15 (inactive) | 0.625 | 0.162 | 0.385 | -0.0373 | 1.99 |
| O=C(CCCCCCC(=O)Nc1ccccc1)N/N=C/c1ccccc1 | 0.602 | -0.581 | -0.266 | -0.876 | -0.083 | 0.323 | -0.123 | -0.251 | -0.552 | -0.83 (inactive) | -0.343 | 0.0796 (inactive) | 0.99 (inactive) | 5.11 (inactive) | 0.0631 (inactive) | -0.184 | 0.0074 | 0.577 | 0.146 | 0.0351 |
| CN1C(=O)C2C=CC(C(O)C3CCCCC3)N(N3CCCCC3)C2C1=O (stereo not given) | 1.18 | 1.26 | 0.542 | 0.957 | 1.31 | 0.182 | 1.25 | 0.766 | 0.774 | 0.49 (inactive) | 0.341 | 0.505 (inactive) | -0.416 (inactive) | -0.326 (inactive) | 0.158 (inactive) | 0.842 | 0.268 | 0.221 | 0.579 | 0.875 |
| O=C(O)[C@H]1C[C@H]2C(=O)N3CCC[C@H]3C(=O)N2[C@H]1c1cccc(OCCO)c1 | 2.79 | 0.658 | -0.525 | 0.0871 | 1.32 | 0.871 | 1.95 | 0.232 | 0.227 | -1.97 (inactive) | 0.188 | -0.716 (inactive) | 0.0521 (inactive) | 0.818 (inactive) | 0.0548 (inactive) | -0.0748 | -0.154 | 0.847 | 1.57 | 0.643 |
